Results published in PubChem BioAssay AID1159580 (chemical genetic matrix, 2015).
Screen size: about 5,500 compounds; about 2,000 (36%) were called active. Another 18% or so got no clear call; they are omitted. Rule as the data show it: active = normalized growth mostly below about 0.91 (no sharp cut-off); inconclusive = no clear call, values can overlap the other calls; inactive = mostly above about 0.92. Some of the results follow.

Assay: chemical genetic growth profiling, strain panel (AID 1159580);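 also: tested at 20 µM; growth read once vehicle control cultures reached saturation at 30 °C; 1 = growth at the plate median or of vehicle wells; lower values mean less growth of the strain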
Conditions: growth OD

Measured: normalized growth

CN1CCN(C(c2ccccc2)c2ccccc2)CC1
inactive: S. cerevisiae deletion strains, locus YJR075W, strain HOC1, hits give low values 1 | S. cerevisiae deletion strains, locus YKL009W, strain mrt4, hits give low values 0.963 | S. cerevisiae deletion strains, locus YKL068W, hits give low values 0.977 | S. cerevisiae deletion strains, locus YKL085W, strain MDH1 (second series), hits give low values 0.973 | S. cerevisiae deletion strains, locus YKL085W, strain MDH1, hits give low values 0.973 | S. cerevisiae deletion strains, locus YKL160W, strain elf1, hits give low values 0.965 | S. cerevisiae deletion strains, locus YKL190W, strain CNB1, hits give low values 0.974 | S. cerevisiae deletion strains, locus YKR001C, strain vps1, hits give low values 0.974 | S. cerevisiae deletion strains, locus YKR026C, strain gcn3, hits give low values 0.992 | S. cerevisiae deletion strains, locus YKR091W, strain srl3, hits give low values 0.98 | S. cerevisiae deletion strains, locus YLL001W, strain dnm1, hits give low values 0.996 | S. cerevisiae deletion strains, locus YLL026W, hits give low values 0.999 | S. cerevisiae deletion strains, locus YLL041C, strain sdh2, hits give low values 0.971 | S. cerevisiae deletion strains, locus YLR027C, strain aat2, hits give low values 0.985 | S. cerevisiae deletion strains, locus YLR039C, strain RIC1, hits give low values 1 | S. cerevisiae deletion strains, locus YLR058C, strain SHM2, hits give low values 0.999 | S. cerevisiae deletion strains, locus YLR102C, strain apc9, hits give low values 0.967 | S. cerevisiae deletion strains, locus YLR113W, strain HOG1, hits give low values 0.994 | S. cerevisiae deletion strains, locus YLR221C, strain rsa3, hits give low values 1.02 | S. cerevisiae deletion strains, locus YLR258W, strain gsy2, hits give low values 0.978 | S. cerevisiae deletion strains, locus YLR262C, strain YPT6 (second series), hits give low values 1 | S. cerevisiae deletion strains, locus YLR262C, strain YPT6, hits give low values 1.03 | S. cerevisiae deletion strains, locus YLR268W, strain sec22, hits give low values 0.965 | S. cerevisiae deletion strains, locus YLR320W, strain mms22, hits give low values 0.992 | S. cerevisiae deletion strains, locus YLR330W, strain CHS5, hits give low values 0.989 | S. cerevisiae deletion strains, locus YLR342W, strain FKS1 (second series), hits give low values 1.03 | S. cerevisiae deletion strains, locus YLR342W, strain FKS1, hits give low values 0.991 | S. cerevisiae deletion strains, locus YLR357W, strain rsc2, hits give low values 0.948 | S. cerevisiae deletion strains, locus YLR370C, strain arc18, hits give low values 0.989 | S. cerevisiae deletion strains, locus YLR371W, strain rom2, hits give low values 0.974 | S. cerevisiae deletion strains, locus YLR384C, strain iki3, hits give low values 0.965 | S. cerevisiae deletion strains, locus YLR418C, strain cdc73, hits give low values 0.934 | S. cerevisiae deletion strains, locus YML016C, strain PPZ1, hits give low values 1 | S. cerevisiae deletion strains, locus YML032C, strain rad52, hits give low values 0.959 | S. cerevisiae deletion strains, locus YML120C, strain ndi1, hits give low values 0.99 | S. cerevisiae deletion strains, locus YML124C, strain tub3, hits give low values 0.968 | S. cerevisiae deletion strains, locus YMR058W, strain fet3, hits give low values 1.01 | S. cerevisiae deletion strains, locus YMR078C, strain ctf18, hits give low values 0.973 | S. cerevisiae deletion strains, locus YMR125W, strain sto1, hits give low values 0.95 | S. cerevisiae deletion strains, locus YMR129W, hits give low values 0.996 | S. cerevisiae deletion strains, locus YMR205C, strain PFK2, hits give low values 0.963 | S. cerevisiae deletion strains, locus YMR223W, strain ubp8, hits give low values 0.991 | S. cerevisiae deletion strains, locus YMR231W, strain pep5, hits give low values 0.994 | S. cerevisiae deletion strains, locus YMR263W, strain SAP30, hits give low values 0.997 | S. cerevisiae deletion strains, locus YMR307W, strain GAS1, hits give low values 1.02 | S. cerevisiae deletion strains, locus YNL067W, strain RPL9B, hits give low values 0.996 | S. cerevisiae deletion strains, locus YNL071W, strain lat1, hits give low values 0.984 | S. cerevisiae deletion strains, locus YNL128W, strain TEP1, hits give low values 0.991 | S. cerevisiae deletion strains, locus YNL153C, strain GIM3, hits give low values 1 | S. cerevisiae deletion strains, locus YNL183C, strain NPR1, hits give low values 0.937 | S. cerevisiae deletion strains, locus YNL209W, strain ssb2, hits give low values 0.978 | S. cerevisiae deletion strains, locus YNL233W, strain BNI4, hits give low values 1 | S. cerevisiae deletion strains, locus YNL248C, strain rpa49, hits give low values 0.932 | S. cerevisiae deletion strains, locus YNL250W, strain rad50, hits give low values 0.987 | S. cerevisiae deletion strains, locus YNL271C, strain bni1, hits give low values 0.974 | S. cerevisiae deletion strains, locus YNL298W, strain CLA4, hits give low values 0.975 | S. cerevisiae deletion strains, locus YNL307C, strain MCK1, hits give low values 0.962 | S. cerevisiae deletion strains, locus YNL322C, strain KRE1 (second series), hits give low values 0.978 | S. cerevisiae deletion strains, locus YNL322C, strain KRE1, hits give low values 0.991 | S. cerevisiae deletion strains, locus YNR049C, strain mso1, hits give low values 0.99 | S. cerevisiae deletion strains, locus YNR052C, strain pop2, hits give low values 0.953 | S. cerevisiae deletion strains, locus YOL006C, strain TOP1, hits give low values 0.929 | S. cerevisiae deletion strains, locus YOL012C, strain htz1 1.39 | S. cerevisiae deletion strains, locus YOL147C, strain pex11, hits give low values 0.978 | S. cerevisiae deletion strains, locus YOR001W, strain rrp6, hits give low values 0.993 | S. cerevisiae deletion strains, locus YOR061W, strain CKA2, hits give low values 1 | S. cerevisiae deletion strains, locus YOR069W, strain VPS5, hits give low values 0.998 | S. cerevisiae deletion strains, locus YOR070C, strain gyp1, hits give low values 0.979 | S. cerevisiae deletion strains, locus YOR080W, strain dia2, hits give low values 0.986 | S. cerevisiae deletion strains, locus YOR083W, strain WHI5, hits give low values 0.948 | S. cerevisiae deletion strains, locus YOR106W, strain vam3, hits give low values 0.995 | S. cerevisiae deletion strains, locus YOR136W, strain idh2, hits give low values 0.971 | S. cerevisiae deletion strains, locus YOR144C, strain elg1, hits give low values 0.96 | S. cerevisiae deletion strains, locus YOR184W, strain ser1, hits give low values 0.994 | S. cerevisiae deletion strains, locus YOR231W, strain MKK1, hits give low values 0.987 | S. cerevisiae deletion strains, locus YOR265W, strain rbl2, hits give low values 0.98 | S. cerevisiae deletion strains, locus YOR270C, strain vph1, hits give low values 0.914 | S. cerevisiae deletion strains, locus YOR290C, strain snf2, hits give low values 0.974 | S. cerevisiae deletion strains, locus YOR316C, strain cot1, hits give low values 0.958 | S. cerevisiae deletion strains, locus YPL051W, strain arl3, hits give low values 0.979 | S. cerevisiae deletion strains, locus YPL055C, strain LGE1, hits give low values 0.975 | S. cerevisiae deletion strains, locus YPL078C, strain atp4, hits give low values 0.974 | S. cerevisiae deletion strains, locus YPL106C, strain sse1, hits give low values 0.949 | S. cerevisiae deletion strains, locus YPL240C, strain hsp82, hits give low values 1.01 | S. cerevisiae deletion strains, locus YPL241C, strain CIN2, hits give low values 0.994 | S. cerevisiae deletion strains, locus YPL256C, strain CLN2, hits give low values 0.995 | S. cerevisiae deletion strains, locus YPR119W, strain clb2, hits give low values 0.977 | S. cerevisiae deletion strains, locus YPR141C, strain kar3, hits give low values 0.954 | S. cerevisiae deletion strains, locus YPR163C, strain tif3, hits give low values 0.971 | S. cerevisiae deletion strains, locus YPR167C, strain met16, hits give low values 0.958 | S. cerevisiae deletion strains, strain wtn01, hits give low values 0.979 | S. cerevisiae strains, strain wild type, hits give low values 1.01
